Data on 47 molecules can be found in PubChem BioAssay AID2685 (National Center for Advancing Translational Sciences (NCATS), 2010).

Each structure is given as a SMILES string. Among all 320,000 compounds or so, about 2,100 (0.66%) were called active. Roughly 53% stayed inconclusive and do not appear here. The call rests on the fitted dose curve; in most records, active means well fitted inhibition curve with a large enough effect in the signal ratio, with a control signal flat (not every such curve was filed as active); inconclusive means small, poorly fitted or top-dose-only effect, or effect the other way, or a change in a side signal; inactive means flat fitted curve, though single readings scatter; the % refers to the signal ratio. The entries come from a sample that favours actives as a whole.
Potency means the concentration at half of the fitted maximal effect.

The experiment is described as follows: qHTS Assay for Lipid Storage Modulators in Drosophila S3 Cells.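 On cell number change: cells counted by Cell Tracker Red CMTPX staining in the red channel.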 On lipid storage change, negative = inhibition: on the % scale 0 is the no-effect control and ±100 the full control effect. The note with it: BODIPY lipid droplet fluorescence, 18-24 h, cells fed with added oleic acid; cell number change: measured here: cell count max response; series mostly up to 46.1 µM; lipid storage change, negative = inhibition: at the top concentration. In a few lines:
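Laser-scanning cytometry quantifies lipid droplet accumulation (500–530 nm total intensity; droplet/cell object ratio) in oleic acid-fed (400 uM added) Drosophila S3 cells treated with a concentration series. 20 uM Triacsin C defined 100% inhibition.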
For the molecule `CC1(C)CC(=O)N(c2ccc(C#N)cc2)C(=O)C1`, the “lipid storage change, negative = inhibition” value was 2.37% (inactive) and the cell number change is -0.525%.

Consider `O=C1COc2ccc(C(=O)CSc3ccccc3C(=O)O)cc2N1`, for which the “lipid storage change, negative = inhibition” value is 13.1% (inactive) and the cell number change was 8.27%.

Turning to `COc1cc(OC)c(CN2CCCCCCC2)cc1Br`, the Potency is 29.1 µM (active) and the cell number change stood at -11.5%.

Turning to `CCOc1ccc(CCNC(=O)c2ccc(OCc3c(C)noc3C)cc2)cc1OCC`, the Potency was 11.6 µM (active) and the cell number change is 14.1%.

On to `CCCCn1c(=N)n(CC(=O)O)c2ccccc21`, for which the “lipid storage change, negative = inhibition” value was -7.08% (inactive) and the cell number change was -0.932%.

Turning to `O=C(Cc1ccccc1Cl)NCCCn1ccnc1`, the “lipid storage change, negative = inhibition” value is -1.3% (inactive) and the cell number change is -1.19%.

`COC(=O)[C@@]12CCCCN1[C@H](c1ccc(SC3CCCCC3)cc1)[C@H]1C(=O)N(C)C(=O)[C@H]12`: the “lipid storage change, negative = inhibition” value was 11.4% (inactive).

Regarding `Cc1ccc(NC2=NCCC2)cc1Cl`, the molecule was classed as inactive.

As for `Cc1ccsc1-c1nc(CN2CCCC2c2ccc(F)cc2)c(C)o1` (configuration not stated), the “lipid storage change, negative = inhibition” value is 8.98% (inactive) and the cell number change is 4.95%.

In the case of `CN1/C(=C\C(=O)Nc2ccc(F)cc2)C(C)(C)c2ccccc21`, the “lipid storage change, negative = inhibition” value is -15.1% (inactive) and the cell number change was -24.5%.

As for `COC(=O)c1ccc(OC(=O)CCN2C(=O)C3C4c5ccccc5C(c5ccccc54)C3C2=O)cc1` (configuration not stated), the “lipid storage change, negative = inhibition” value was -0.417% (inactive) and the cell number change was -1.2%.

`CCOC(=O)CN1NC2(CCCCCCC2)NC1=S`: the “lipid storage change, negative = inhibition” value was 17% (inactive) and the cell number change was determined as 26.5%.

On to `O=C(NC1CC1)C1CCN(C(=O)c2ccccc2Cl)CC1`, for which the molecule was called inactive.

Turning to `COc1ccccc1NC(=O)CC(NC1CCCCC1)C(=O)O` (configuration not stated), the “lipid storage change, negative = inhibition” value was 3.12% (inactive) and the cell number change came to 3.03%.

Turning to `CCCn1c(=O)c2sccc2n2c(CCCC(=O)NC3CCN(Cc4ccccc4)CC3)nnc12`, the molecule was classed as inactive and the cell number change stood at 6.65%.

Consider `Cc1ccc(NC(=O)C(C)SCC(=O)Nc2ccc(F)cc2)cc1S(=O)(=O)N1CCOCC1` (configuration not stated), for which the “lipid storage change, negative = inhibition” value was 19.8% (inactive).

On to `CCOC(=O)c1sc(NC(=O)OC)c(C(=O)OC)c1C`, for which the “lipid storage change, negative = inhibition” value is -9.1% (inactive) and the cell number change was determined as 11.2%.

Regarding `Cn1cccc1P(=O)(c1cccn1C)c1cccn1C`, the Potency was 5.17 µM (active) and the cell number change was -5%.

As for `Cc1cc(C)cc(OCC(=O)OCC(=O)NCc2ccco2)c1`, the Potency was 23.1 µM (active) and the cell number change is 10.8%.

Consider `CC(C)Oc1cccc(C(=O)O)c1`, for which the Potency was 16.4 µM (active) and the cell number change was 0.0714%.

Take `Cc1ccc2c(c1)N(CC(=O)NCCC1=CCCCC1)C(=O)c1cccnc1O2`: the “lipid storage change, negative = inhibition” value is 0.185% (inactive) and the cell number change worked out at 12.4%.

Turning to `C1CCC(Nc2nc3nonc3nc2N2CCSCC2)C1`, the “lipid storage change, negative = inhibition” value was 1.7% (inactive) and the cell number change is -7.42%.

For the molecule `Cc1ccc(N=Nc2c(O)c3ccccc3[nH]c2=O)c(S(=O)(=O)N(C)C)c1`, the “lipid storage change, negative = inhibition” value was 7.55% (inactive) and the cell number change worked out at 7.5%.

With `Cc1ccc(CNC(=O)C2CCN(c3nnc(N4CCCC4=O)s3)CC2)cc1`, the “lipid storage change, negative = inhibition” value is -27.3% (inactive) and the cell number change was 24.8%.

Turning to `COc1ccc(C(C)(C)C)cc1NC(=O)c1cc(S(=O)(=O)N(C)C)ccc1N1CCCC1`, the Potency was 18.4 µM (active) and the cell number change stood at -23.6%.

On to `CCN1CCN(CC(=O)Nc2ccc(N(C)C)cc2)CC1`, for which the molecule was classed as inactive and the cell number change is 14.8%.

Take `CN(CC1CCCO1)S(=O)(=O)c1ccc(C(=O)Nc2ccc(F)cc2)cc1` (configuration not stated): the Potency is 23.1 µM (active) and the cell number change stood at -21.7%.

Regarding `C[C@H](NC(=O)c1nc[nH]c1C(=O)N[C@@H](C)C(=O)OC(C)(C)C)C(=O)OCc1ccccc1`, the “lipid storage change, negative = inhibition” value was -8.74% (inactive) and the cell number change came to 0.898%.

For `OCCCNc1cc(-c2ccnc(Nc3cccc(Cl)c3)n2)ccn1`, the Potency was 6.51 µM (active) and the cell number change stood at -20.1%.

For the molecule `COc1ccccc1NS(=O)(=O)c1cccc(C(=O)NCC2(N(C)C)CCCCC2)c1`, the “lipid storage change, negative = inhibition” value is 27.8% (inactive) and the cell number change came out at 16.3%.

As for `C[C@H](NC(N)=O)C(=O)Nc1ccc2c(c1)OCO2`, the “lipid storage change, negative = inhibition” value was -4.55% (inactive) and the cell number change amounted to -6.18%.

Regarding `CC(NC(=O)C12CC3CC(CC(C3)C1)C2)C(=O)N/N=C/C1=C(N2CCOCC2)C(=C\c2cccc([N+](=O)[O-])c2)/CC1` (configuration not stated), the Potency was 13 µM (active) and the cell number change is 4.98%.

`c1ccc(CN2CCOCCOCCOCC2)cc1`: the “lipid storage change, negative = inhibition” value was -1.95% (inactive) and the cell number change is -1.02%.

With `CC1=C(C)CC(C(=O)Nc2ccc3c(c2)OCO3)C(C(=O)O)C1` (configuration not stated), the “lipid storage change, negative = inhibition” value was 14.7% (inactive) and the cell number change was determined as -0.481%.

As for `COc1ccccc1C(=O)C1CCCN(Cc2cccc3nccnc23)C1` (configuration not stated), the “lipid storage change, negative = inhibition” value is -3.26% (inactive) and the cell number change was 15%.

Take `COc1ccc(S(=O)(=O)N2CCN(C(c3ccccc3)c3ccccc3)CC2)cc1NC(C)=O`: the “lipid storage change, negative = inhibition” value was -2.59% (inactive) and the cell number change came to 5.87%.

In the case of `COc1ccccc1N(CC(=O)Nc1cccnc1)S(=O)(=O)c1ccccc1`, the result was inactive and the cell number change was -18%.

Take `COc1cccc(NC(=S)NCc2cccnc2)c1`: the “lipid storage change, negative = inhibition” value is -1.84% (inactive).

On to `Cn1cc(CN2CCC(N3CCNC(=O)CC3)CC2)c(-c2ccccc2F)n1`, for which the “lipid storage change, negative = inhibition” value is -10.8% (inactive) and the cell number change was -9.69%.

Take `Cc1cc(C)cc(OCC(=O)OCC(=O)NCc2cccs2)c1`: the call was inactive and the cell number change was determined as -3.19%.

As for `Cc1cc(-c2ccc(C)c(S(=O)(=O)N3CCN(c4ccccn4)CC3)c2)on1`, the outcome was inactive and the cell number change was -26.7%.

As for `CCc1ccc(NC(=O)C2=CC(c3cccs3)=NS(=O)(=O)N2C)cc1`, the Potency was 20.6 µM (active).

As to `COC(=O)c1ccc(-c2ccc(/C=N/N3C(=O)C4C5C=CC(CC5)C4C3=O)o2)cc1` (configuration not stated), the “lipid storage change, negative = inhibition” value was -0.618% (inactive) and the cell number change is 10.1%.

For `O=C(NCCN1CCCCC1)Nc1cccc(F)c1`, the molecule was classed as inactive and the cell number change is -5.7%.

Take `O=C(c1ccc(NS(=O)(=O)c2cccc([N+](=O)[O-])c2)cc1)N1CCCCCC1`: the molecule was classed as inactive and the cell number change is -11.1%.

Consider `O=C(COC(=O)CCN=C1NS(=O)(=O)c2ccccc21)NNC(=O)c1ccccc1`, for which the cell number change stood at -17.2% and the lipid storage change, negative = inhibition was -1.99% [at 0.0737 µM] (inactive).

For `Cn1cc(-c2ccc(Cl)cc2)cc(C#N)c1=O`, the “lipid storage change, negative = inhibition” value is 4.19% (inactive).
